Test results reported in PubChem BioAssay (Tox21).
Inconclusive results are not listed. A call without a number means that no potency is given here. A number with no mark means an inactive call. Calls of active or inactive are those of the source. Unless noted, calls follow the shape of the dose curve; as a rule, active = well fitted curve in the direction sought with a large enough effect in the repeat runs; inconclusive = weak or mixed curves; inactive = no such curve, though single readings can be large; an effect the other way counts as inactive or inconclusive.

Columns and labels:
[1] = qHTS assay to identify aromatase inhibitors - cell viability counter screen (AID 743084);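 also: cells stimulated with testosterone during compound exposure; nearly all actives have a fitted effect of over 55% in size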
[2] = qHTS assay to identify small molecule that activate the aryl hydrocarbon receptor (AhR) signaling pathway - cell viability counter screen (AID 743086);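 also: HepG2 liver cells carrying the AhR DRE luciferase reporter; series mostly up to about 70 µM; nearly all actives have a fitted effect of over 45% in size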
Method in brief: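 HepG2-AhR-luc (HG2L7.5c1) cells, 4000/well, were preincubated 5 h at 37C, exposed to compound in qHTS format for 24 hr at 37C, then given CellTiter-Fluor for 30 min; viability was read as fluorescence in the reporter wells.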

[3] = molecular target: Peroxisome proliferator-activated receptor gamma (Homo sapiens) (UniProt P37231); assay: qHTS assay to identify small molecule agonists of the peroxisome proliferator-activated receptor gamma (PPARg) signaling pathway (AID 743094; active = well fitted activation curve with a large enough effect in the signal ratio in the repeat runs, not every such curve was filed as active; the % refers to the signal ratio)
Method in brief: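 GeneBLAzer PPARg UAS-bla HEK293H cells carrying a stably integrated beta-lactamase reporter were pre-incubated 5 h at 37C, then exposed to compounds in DMSO for 17 h at 37C; LiveBLAzer B/G FRET substrate was added for 1 h at room temperature and fluorescence read.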

[4] = qHTS assay to identify small molecule antagonists of the peroxisome proliferator-activated receptor gamma (PPARg) signaling pathway - cell viability counter screen (AID 743194); also: nearly all actives have a fitted effect of over 55% in size
Method in brief: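 PPARg-UAS-bla HEK293H cells were plated, rested 5 h at 37 C, then treated with compounds plus rosiglitazone (50 nM final) for 17 h at 37 C; viability was then read by CellTiter-Glo luminescence after 30 min at room temperature.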

[5] = qHTS assay for small molecule agonists of the antioxidant response element (ARE) signaling pathway - cell viability counter screen (AID 743203; calls by dose curve; also: nearly all actives have a fitted effect of over 55% in size)
Method in brief: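 CellSensor ARE-bla HepG2 cells, 2,000 per well, rested 5 hrs at 37C/5% CO2, then exposed to compound in DMSO for 16 hrs; viability read as CellTiter-Glo luminescence after 30 min at room temperature, in the reporter wells.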

[6] = qHTS assay for small molecule activators of the heat shock response signaling pathway - cell viability counter screen (AID 743209); also: nearly all actives have a fitted effect of over 50% in size
Method in brief: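 CellSensor HSE-bla HeLa cells, plated overnight at 37 C/5% CO2, were exposed to compounds in DMSO for 5 h at 37 C. Viability was then read in the same wells by CellTiter-Glo luminescence after 30 min at room temperature.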

[7] = qHTS assay for small molecule activators of the heat shock response signaling pathway (AID 743210; active = well fitted activation curve with a large enough effect in the signal ratio in the repeat runs, with a control signal flat, not every such curve was filed as active; the % refers to the signal ratio; also: series mostly up to about 63 µM)
Method in brief: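 HSE-bla HeLa cells (beta-lactamase reporter under heat shock response elements) were exposed to compounds for 5 h at 37 C, then loaded with LiveBLAzer B/G FRET substrate for 2.5 h at room temperature before fluorescence reading.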

[8] = molecular target: Peroxisome proliferator-activated receptor gamma (Homo sapiens) (UniProt P37231); assay: qHTS assay to identify small molecule antagonists of the peroxisome proliferator-activated receptor gamma (PPARg) signaling pathway (AID 743191; calls by dose curve; also: series mostly up to about 63 µM; nearly all actives have a fitted effect of over 30% in size)
Method in brief: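 GeneBLAzer PPARg UAS-bla HEK293H cells carrying a UAS-driven beta-lactamase reporter were plated at 3000 cells/well, preincubated 5 h at 37C, then given compound for 17 h at 37C; LiveBLAzer B/G FRET substrate was read after 1 h at room temperature.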

[9] = qHTS assay for small molecule agonists of the antioxidant response element (ARE) signaling pathway (AID 743202; active = well fitted activation curve with a large enough effect in the signal ratio in the repeat runs, not every such curve was filed as active; the % refers to the signal ratio; also: potency is read from the fitted curve at half-maximal effect)
Method in brief: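 Read-out: LiveBLAzer B/G FRET substrate fluorescence after 2 h at room temperature, following 16 h compound treatment at 37 C of HepG2 cells carrying an ARE-driven beta-lactamase reporter.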

[10] = molecular target: Aryl hydrocarbon receptor (Homo sapiens) (UniProt P35869); assay: qHTS assay to identify small molecule that activate the aryl hydrocarbon receptor (AhR) signaling pathway (AID 743085); also: nearly all actives have a fitted effect of over 15% in size; also: potency is read from the fitted curve at half-maximal effect;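 as to activation: HG2L7.5c1 human HepG2 liver cells with stably integrated DRE-driven firefly reporter; series mostly up to about 70 µM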
Method in brief: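 Reporter assay in engineered HepG2 line HG2L7.5c1, whose plasmid carries twenty dioxin responsive elements upstream of firefly luciferase. Treatment lasted 24 h at 37C; ONE-Glo luminescence gauged induction.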

Aryl hydrocarbon receptor (Homo sapiens), sequence (P35869 whole entry, looked up): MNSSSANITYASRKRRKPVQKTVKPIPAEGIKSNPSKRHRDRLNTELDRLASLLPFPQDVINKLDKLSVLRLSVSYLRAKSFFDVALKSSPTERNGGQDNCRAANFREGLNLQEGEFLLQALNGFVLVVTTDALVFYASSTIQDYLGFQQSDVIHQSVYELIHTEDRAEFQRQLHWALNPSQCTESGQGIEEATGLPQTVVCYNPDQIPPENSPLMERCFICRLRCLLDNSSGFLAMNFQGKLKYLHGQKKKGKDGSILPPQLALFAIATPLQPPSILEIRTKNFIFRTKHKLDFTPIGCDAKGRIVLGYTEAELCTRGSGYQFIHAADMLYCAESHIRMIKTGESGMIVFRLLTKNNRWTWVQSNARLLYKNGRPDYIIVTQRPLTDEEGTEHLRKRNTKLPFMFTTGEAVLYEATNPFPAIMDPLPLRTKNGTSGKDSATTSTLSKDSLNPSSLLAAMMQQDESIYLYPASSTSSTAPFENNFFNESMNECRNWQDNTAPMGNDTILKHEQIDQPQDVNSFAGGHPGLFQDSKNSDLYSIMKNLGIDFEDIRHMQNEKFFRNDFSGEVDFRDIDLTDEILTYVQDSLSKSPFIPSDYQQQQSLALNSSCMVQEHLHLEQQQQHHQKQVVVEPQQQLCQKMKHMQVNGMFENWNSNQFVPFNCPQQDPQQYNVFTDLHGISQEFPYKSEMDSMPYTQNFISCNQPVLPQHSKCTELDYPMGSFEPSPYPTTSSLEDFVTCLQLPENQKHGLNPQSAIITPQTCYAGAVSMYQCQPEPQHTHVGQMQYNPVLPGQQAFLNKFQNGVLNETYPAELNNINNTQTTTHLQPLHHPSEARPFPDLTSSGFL
Peroxisome proliferator-activated receptor gamma (Homo sapiens), sequence (P37231 whole entry, looked up): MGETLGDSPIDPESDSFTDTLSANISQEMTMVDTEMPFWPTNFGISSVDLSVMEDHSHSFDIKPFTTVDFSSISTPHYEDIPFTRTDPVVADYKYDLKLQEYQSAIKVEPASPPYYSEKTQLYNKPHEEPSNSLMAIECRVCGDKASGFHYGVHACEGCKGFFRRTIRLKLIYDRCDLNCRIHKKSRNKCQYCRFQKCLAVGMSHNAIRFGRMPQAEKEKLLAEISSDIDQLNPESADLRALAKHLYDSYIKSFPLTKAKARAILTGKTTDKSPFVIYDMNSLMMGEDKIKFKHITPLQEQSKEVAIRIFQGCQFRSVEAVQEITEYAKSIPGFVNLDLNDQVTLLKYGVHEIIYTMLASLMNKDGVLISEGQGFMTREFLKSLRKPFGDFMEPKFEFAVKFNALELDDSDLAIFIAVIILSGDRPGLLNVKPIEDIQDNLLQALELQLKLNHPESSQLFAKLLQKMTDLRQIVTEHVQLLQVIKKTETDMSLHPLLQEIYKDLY

## CCN1CCN(C(=O)N[C@@H](C(=O)N[C@@H]2C(=O)N3C(C(=O)O)=C(CSc4nnnn4C)CS[C@H]23)c2ccc(O)cc2)C(=O)C1=O
[1]
  outcome: inactive
[2]
  outcome: inactive
[3]
  outcome: inactive
[4]
  outcome: inactive
[5]
  outcome: inactive
[6]
  Potency: inactive
[7]
  outcome: inactive

## CCCCCCCCCCCCCC(=O)OCC
[1]
  outcome: inactive
[2]
  outcome: inactive
[3]
  outcome: inactive
[4]
  outcome: inactive
[5]
  outcome: inactive
[6]
  Potency: inactive
[7]
  outcome: inactive

## CCCCc1ccc(Cl)cc1
[1]
  outcome: inactive
[2]
  outcome: inactive
[3]
  outcome: inactive
[8]
  outcome: inactive
[4]
  outcome: inactive
[5]
  outcome: inactive
[6]
  Potency: inactive
[7]
  outcome: inactive

## O=C(O)COc1ccc2ccccc2c1
[1]
  outcome: inactive
[2]
  outcome: inactive
[3]
  outcome: inactive
[8]
  outcome: inactive
[5]
  outcome: inactive
[6]
  Potency: inactive
[7]
  outcome: inactive

## CCNC(=O)C(C)OC(=O)Nc1ccccc1 (stereo not given)
[1]
  outcome: inactive
[2]
  outcome: inactive
[3]
  outcome: inactive
[4]
  outcome: inactive
[9]
  Potency: inactive
[5]
  outcome: inactive
[6]
  Potency: inactive
[7]
  outcome: inactive

## C[C@@H]1CC[C@@]2(OC1)O[C@H]1C[C@H]3[C@@H]4CC[C@H]5C[C@@H](O)CC[C@]5(C)[C@H]4CC(=O)[C@]3(C)[C@H]1[C@@H]2C
[1]
  outcome: inactive
[10]
  Potency: inactive
[2]
  outcome: inactive
[4]
  activity change, negative = cytotoxicity: 10.8% [at 5.95 µM]
[9]
  activation: 5.01% [at 8.36 µM]
[6]
  activity change, negative = cytotoxicity: 11.4% [at 5.95 µM]
[7]
  activation: 0.0014% [at 5.95 µM]

## O=C(O)P(=O)(O)O
[1]
  outcome: inactive
[10]
  Potency: inactive
[2]
  outcome: inactive
[4]
  outcome: inactive
[9]
  Potency: inactive
[5]
  outcome: inactive
[6]
  Potency: inactive

## O=C(CCBr)N1CCN(C(=O)CCBr)CC1
[1]
  outcome: inactive
[10]
  Potency: inactive
[2]
  outcome: inactive
[8]
  outcome: inactive
[4]
  outcome: inactive
[9]
  Potency: 13.3 µM (active)
[5]
  outcome: inactive
[6]
  Potency: inactive
[7]
  outcome: inactive

## O=C1Nc2ccccc2C1=O
[1]
  outcome: inactive
[2]
  outcome: inactive
[3]
  outcome: inactive
[9]
  Potency: 27.1 µM (active)
[5]
  outcome: inactive
[6]
  Potency: inactive
[7]
  outcome: inactive

## CCOC(=O)c1ccc(N(C)C)cc1
[1]
  outcome: inactive
[2]
  outcome: inactive
[3]
  outcome: inactive
[4]
  outcome: inactive
[6]
  Potency: inactive

## CC(=O)c1ccc2ccc3ccccc3c2c1
[1]
  outcome: inactive
[10]
  Potency: 60.8 µM (active)
[2]
  outcome: inactive
[8]
  outcome: inactive
[9]
  Potency: inactive
[5]
  outcome: inactive
[6]
  Potency: inactive

## CN(C)c1ccncc1
[1]
  outcome: inactive
[10]
  Potency: inactive
[2]
  outcome: inactive
[4]
  outcome: inactive
[9]
  Potency: inactive
[5]
  outcome: inactive
[6]
  Potency: inactive
[7]
  outcome: inactive

## O=C(O)Cc1c(Cl)ccc(Cl)c1Cl
[1]
  outcome: inactive
[10]
  Potency: inactive
[4]
  outcome: inactive
[9]
  Potency: inactive
[5]
  outcome: inactive
[6]
  Potency: inactive

## CCCCCCCCS(=O)(=O)O
[1]
  outcome: inactive
[10]
  Potency: inactive
[2]
  outcome: inactive
[4]
  outcome: inactive
[9]
  Potency: inactive
[6]
  Potency: inactive
[7]
  outcome: inactive

## CC(=O)OC1CCC(C(C)(C)C)CC1 (stereo not given)
[1]
  outcome: inactive
[10]
  Potency: inactive
[2]
  outcome: inactive
[4]
  outcome: inactive
[9]
  Potency: inactive
[5]
  outcome: inactive
[6]
  Potency: inactive

## CN(C)c1cc(NC(=O)CNC(C)(C)C)c(O)c2c1C[C@H]1C[C@H]3[C@H](N(C)C)C(=O)C(C(N)=O)=C(O)[C@@]3(O)C(=O)C1=C2O
[1]
  outcome: inactive
[10]
  Potency: inactive
[3]
  outcome: inactive
[8]
  outcome: inactive
[4]
  outcome: inactive
[5]
  outcome: inactive
[6]
  Potency: inactive
[7]
  outcome: inactive

## CC1(C)C(=O)C(C)(C)C1=O
[1]
  outcome: inactive
[10]
  Potency: inactive
[2]
  outcome: inactive
[4]
  outcome: inactive
[9]
  Potency: inactive
[5]
  outcome: inactive
[6]
  Potency: inactive

## CCCCCCCCCCCCCCCCN(C)C
[1]
  activity change, negative = cytotoxicity: 0.21% [at 8.47 µM]
[10]
  activation: -0.709% [at 8.47 µM]
[2]
  viability change, negative = cytotoxic: -0.517% [at 8.47 µM]
[4]
  activity change, negative = cytotoxicity: 2.19% [at 5.95 µM]
[9]
  activation: 0.808% [at 8.36 µM]
[5]
  viability change, negative = cytotoxic: 8.57% [at 8.36 µM]
[6]
  activity change, negative = cytotoxicity: -2.6% [at 5.95 µM]
[7]
  activation: -0.814% [at 5.95 µM]
